Screening data (PubChem)
In the library only some 17% were active in any assay of this set; here they are far more common.
ClpP mod – qHTS Assay for Activators of ClpP; 340,000 compounds, 1.9% hits; purified B. subtilis ClpP, FRET peptide cleavage, 20 min; Potency, µM (top dose mostly 57.5 µM), for the others: at the top dose activity change, negative = active; ATP-dependent Clp protease proteolytic subunit (Bacillus subtilis (strain 168)), P80244; active = well fitted falling curve with a large enough effect; inconclusive = small, poorly fitted or top-dose-only effect; inactive = no such curve, though single readings can be large or run the other way; also: the source files actives as falling curves though it sought activators and does not explain the sign; nearly all actives have a fitted effect of over 65% in size
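ClpP 10 microg/mL final, pH 8 Tris/KCl buffer with BSA, glycerol, Tween-20; compound pinned in; FRET-FV substrate; RT 20 min; Ex320/Em430; ΔFRET vs ADEP 5.8 microM, DMSO, no enzyme.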
TDP1 cell noCPT – qHTS for Inhibitors of human tyrosyl-DNA phosphodiesterase 1 (TDP1): qHTS in cells in absence of CPT; DT40 Tdp1-/- hTDP1 cells, no CPT, ATP luminescence, 48 h; 420,000 compounds, 15% hits; AID 686978, 2013; Potency, µM (top dose mostly 46.2 µM), inactives show at the top dose activity change, negative = growth inhibition, most hits filed as inhibitors; also: % is scaled to controls: 0 for no effect and ±100 for the full control effect; nearly all actives have a fitted effect of over 55% in size
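Chicken DT40 Tdp1-/- cells stably complemented with human TDP1 were seeded at 400 cells/well with DMSO in place of 20 nM camptothecin. After compound pinning, cells grew at least 48 hr at 37 °C; viability read by CellTiter-Glo luminescence.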
TDP1 cell CPT – growth inhibition of DT40 Tdp1-/-;hTDP1 cells with camptothecin (screen for TDP1 inhibitors) | Potency, µM (titrated, usually from 46.2 µM), without a hit: top-dose activity change, negative = growth inhibition, usual class: inhibitors | chicken DT40 Tdp1-/-;hTDP1 cells + 20 nM CPT, ATP luminescence, 48 h | 420,000 compounds, 12% hits | AID 686979; also: % is scaled to controls: 0 for no effect and ±100 for the full control effect; nearly all actives have a fitted effect of over 55% in size
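Chicken DT40 Tdp1-/- cells complemented with human TDP1, 400 cells/well, exposed to compounds plus 20 nM camptothecin for at least 48 h at 37 C; viability read as ATP content by CellTiter-Glo luminescence.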
TDP1 block – inhibitors of human tyrosyl-DNA phosphodiesterase TDP1. Q9NUW8. recombinant TDP1, AlphaScreen DNA substrate cleavage. Potency, µM (titrated, usually from 130 µM), for the others: top-dose activity change, negative = inhibition, hits mostly inhibitors. 350,000 compounds, 0.28% hits. AID 485290; also: % is scaled to controls: 0 for no effect and ±100 for the full control effect; nearly all actives have a fitted effect of over 40% in size
Target sequence (Q9NUW8 whole entry, looked up): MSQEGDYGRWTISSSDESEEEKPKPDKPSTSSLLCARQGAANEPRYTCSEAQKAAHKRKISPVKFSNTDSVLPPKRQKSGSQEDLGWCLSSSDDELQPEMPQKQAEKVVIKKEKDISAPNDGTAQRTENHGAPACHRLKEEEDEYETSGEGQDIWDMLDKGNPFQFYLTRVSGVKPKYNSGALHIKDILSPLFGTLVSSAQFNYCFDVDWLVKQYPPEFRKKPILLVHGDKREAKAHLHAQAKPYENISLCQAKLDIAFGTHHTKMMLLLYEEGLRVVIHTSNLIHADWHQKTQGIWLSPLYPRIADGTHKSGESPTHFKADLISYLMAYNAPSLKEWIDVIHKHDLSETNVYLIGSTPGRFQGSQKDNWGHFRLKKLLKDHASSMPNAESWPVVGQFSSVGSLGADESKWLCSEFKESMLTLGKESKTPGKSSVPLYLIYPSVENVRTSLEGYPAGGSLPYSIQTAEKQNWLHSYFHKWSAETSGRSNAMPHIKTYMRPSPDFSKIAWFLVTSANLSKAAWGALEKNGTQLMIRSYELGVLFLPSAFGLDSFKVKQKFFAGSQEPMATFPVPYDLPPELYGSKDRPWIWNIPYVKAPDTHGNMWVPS
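Recombinant E. coli-expressed Tdp1 (1 nM) preincubated with compound 15 min at RT, then 5'-biotin/3'-phosphotyrosine-FITC DNA substrate (15 nM) added for 5 min. AlphaScreen beads (10 ug/ml) added, 10 min RT; tyrosine-FITC cleavage read as signal loss.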
* = called active by the depositor; ? = inconclusive; nt = no result given; [ ] = another dose, or the depositor's remark. Unless noted, calls follow the shape of the dose curve; as a rule, active = well fitted curve in the direction sought with a large enough effect; inconclusive = small, poorly fitted or top-dose-only effect, or another doubt; inactive = no such curve, though single readings can be large; an effect the other way counts as inactive or inconclusive. Potency is read from the fitted curve at half-maximal effect.

SMILES	ClpP mod	TDP1 cell noCPT	TDP1 cell CPT	TDP1 block
CC(=O)N1c2ccc(S(=O)(=O)NCC3CCC(C(=O)NCCC(C)C)CC3)cc2CC1C (centres undefined)	2%	16µM*	15µM*	0%
CCn1c(CN2CCN(c3ccc(OC)cc3)CC2)nc2cc(S(=O)(=O)N(C)C)ccc21	-1%	?	21µM*	7%
Cc1ccc(NC(=O)Cn2c(=O)n(CCC(=O)NCc3ccccc3Cl)c(=O)c3ccccc32)cc1	-3%	21µM*	16µM*	-1%
Cc1ccc(C(=O)/C=C/c2ccc(-c3ccccc3[N+](=O)[O-])o2)cc1	0%	18µM*	?	8%
COc1ccc(-c2cc3ccc(O)c(CN4CCCC(C)C4)c3oc2=O)cc1OC (centres undefined)	4%	nt	nt	4%
N=c1n(Cc2ccccc2)c2ccccc2n1Cc1ccccc1	-2%	21µM*	18µM*	-10%
COc1ccc2oc(C(=O)OCC(=O)N(C)Cc3ccccc3)c(C)c2c1	28µM*	-28%	-20%	nt
CCn1c2ccccc2c2cc([N+](=O)[O-])ccc21	nt	-9%	9%	-1%
Cc1noc(C)c1C(=O)Nc1nccs1	0%	6%	-3%	3%
CCCCn1c(N)c(N(CC(C)C)C(=O)c2cc3ccccc3cc2OC)c(=O)[nH]c1=O	nt	-10%	-3%	nt
COc1ccc(NS(=O)(=O)c2ccc(C)c(C(=O)O)c2)cc1	-3%	3%	-18%	-11%
O=C(Nc1cccs1)Nc1c(F)c(F)cc(F)c1F	1%	-5%	-12%	-7%
O=C(C=Cc1ccc2c(c1)OCO2)C1CC1	-3%	?	1%	nt
COc1cccc(C2C(C(=O)Nc3ccccc3)=C(C)Nc3nc(-c4ccccc4)nn32)c1 (centres undefined)	5%	?	?	-3%
COc1cccc(-c2ccc3c(c2)C2CC3CCN2C(=O)c2ccc(-c3ccccc3)cc2)c1 (centres undefined)	0%	18µM*	?	nt
CC1=C(C(=O)OC2CCCC2)C(c2coc3ccccc3c2=O)C2=C(CCCC2=O)N1 (centres undefined)	nt	0.41µM*	-19%	3%
Cc1ccc(S(=O)(=O)N2CC3(O)CN(C(=O)OC(C)C)N(C(=O)OC(C)C)CC3(OC(=O)Nc3cccs3)C2)cc1 (centres undefined)	1%	18µM*	?	nt
N=c1n(CC(=O)c2ccc([N+](=O)[O-])cc2)c2ccccc2n1Cc1ccc(Cl)cc1	1%	5.2µM*	2.9µM*	2%
Cc1ccc(CC2CC(=O)N(c3ccc(C)cc3)C2=O)cc1 (centres undefined)	0%	2%	4%	1%
CC(C)OC(=O)c1cc2c(ccn2C)n1CC(=O)N(Cc1ccccc1)c1ccc(F)cc1	32µM*	21µM*	16µM*	0%
CCN(CC)C(=O)C1=C(C)N(Cc2ccc(F)cc2)C(=O)C(CC(=O)NCC2CCCCC2)C1 (centres undefined)	1%	21µM*	?	nt
C#CCN(C[C@@H]1[C@@H](OC(=O)NCc2ccccc2)[C@@H](OC(=O)NCc2ccccc2)CN(C(=O)OC(C)C)N1C(=O)OC(C)C)S(=O)(=O)c1ccc(C)cc1	-3%	12µM*	21µM*	nt
NNc1nc(Nc2ccc([N+](=O)[O-])cc2)nc(N2CCCCCC2)n1	0%	?	?	-21%
COc1ccc(CCc2nnc(CCC(=O)NCc3ccc4ncccc4c3)o2)cc1	nt	-27%	-13%	6%
CCc1ccc(/C=c2\s/c(=C\C(=O)C(C)(C)C)[nH]c2=O)cc1	2%	23µM*	?	11%
SMILES	ClpP mod	TDP1 cell noCPT	TDP1 cell CPT	TDP1 block
CC(C)(CNC(=O)c1cccc(S(=O)(=O)Nc2ccc(SC(F)F)cc2)c1)N1CCOCC1	2%	0%	?	nt
O=S(=O)(c1ccc(-c2csc(=Nc3ccccc3)n2CCCN2CCOCC2)cc1)N1CCOCC1	-4%	?	?	9%
CCNc1nc2ccccc2[nH]1	2%	-21%	1%	2%
CC(C)(C)C(C(=O)n1cccc1C#N)c1ccccc1 (centres undefined)	0%	-16%	?	-8%
CCn1c(=O)c2sccc2n2c(CCCC(=O)N3CCN(c4ccc(F)cc4)CC3)nnc12	-10%	18µM*	15µM*	5%
COc1ccc(N(CC(=O)Nc2ccccc2OC)S(=O)(=O)c2ccc(NC(C)=O)cc2)cc1	-1%	5.2µM*	5.2µM*	5%
O=C(CNC(=O)OCc1ccccc1)NC(Cc1cnc[nH]1)C(=O)O (centres undefined)	1%	16µM*	?	nt
COc1cc(NC(=O)CSc2ccc3c(c2)OCCO3)cc(OC)c1OC	-2%	21µM*	21µM*	5%
c1ccc2[nH]c(CSc3nnc(-c4ccncc4)o3)nc2c1	-17%	?	?	7%
Nc1cccc2c1C(=O)N(C(=O)c1ccco1)C2=O	nt	3%	46%	-2%
CN1CCN(c2ccccc2NC(=O)c2cc3ccccc3o2)CC1	-1%	?	?	-3%
COc1ccc(C)cc1NC(=O)CN1C(=O)COc2ccc(S(=O)(=O)N3CCOCC3)cc21	0%	?	-13%	4%
Cc1ccc(CNC(=O)C2CCN(Cc3nc(-c4ccccc4C)oc3C)CC2)cc1	0%	?	?	5%
COc1ccc(C(=O)C2CCCN(C(=O)c3ccc(CSC)o3)C2)cc1F (centres undefined)	1%	?	?	5%
Cn1c(=O)c2c(nc(N3CCOCC3)n2Cc2ccc(Br)cc2)n(C)c1=O	-2%	21µM*	10µM*	nt
CC1=Nc2cc(C(=O)NCC3CCCO3)ccc2Sc2ccc(Br)cc21 (centres undefined)	0%	5.8µM*	3.7µM*	nt
COc1ccc(OC)c(S(=O)(=O)N2CCc3ccccc32)c1	2%	-30%	-13%	2%
CC1(C)NC(=O)N(c2ccc([N+](=O)[O-])c(C(F)(F)F)c2)C1=O	0%	4.6µM*	19µM*	-5%[56.1 µM]
Cc1ccc(NS(=O)(=O)c2c(C)nc3sc(C)cn3c2=O)c(C)c1	-6%	18µM*	18µM*	8%
C[C@H](CO)N1C[C@H](C)[C@@H](CN(C)C(=O)Nc2ccc3c(c2)OCO3)Oc2c(NC(=O)C3CCCCC3)cccc2C1=O	1%	-10%	-7%	0%
COC(=O)c1ccc(NC(=O)Cn2nc(C(=O)Nc3ccc(C)cc3)ccc2=O)cc1	2%	4%	22%	0%
CCOC(=O)C1=C(C)NC(C)=C(C(=O)OCC)C1C(=O)OCC(=O)N1c2ccccc2CC1C (centres undefined)	-15%	18µM*	?	8%
CCNC(=O)C1(C)CCCN(C(=O)c2ccc3c(c2)C(C)(C)CCC3(C)C)C1 (centres undefined)	1%	6.5µM*	5.8µM*	nt
